These results are taken from PubChem BioAssay.

Experiment [1] is described as follows: growth inhibition of DIPG glioma cells, dose response, cell-based, SU-DIPG-XIII, MIPE4.0, CellTiter-Glo, qHTS (AID 1347061; cut-off not given, nearly all actives have AC50 up to about 37 µM;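 further: cells exposed to compound for 48 hours before readout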). The settings on record: SU-DIPG-XIII viability, CellTiter-Glo ATP luminescence. On the technique in general: In ATP-based viability assays light output follows the ATP content of the culture.
Experiment [2] is described as follows: growth inhibition of DIPG glioma cells, dose response, cell-based, JHH-DIPG-1, MIPE4.0, CellTiter-Glo, qHTS (AID 1347062; cut-off not given, nearly all actives have AC50 up to about 27 µM;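 on AC50: cells exposed to compound for two days before readout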). The settings on record: JHH-DIPG-1 viability, CellTiter-Glo ATP luminescence.
Experiment [3] in a line: growth inhibition of DIPG glioma cells, dose response, cell-based, SU-DIPG-IV, MIPE4.0, CellTiter-Glo, qHTS (AID 1347063; cut-off not given, nearly all actives have AC50 up to about 30 µM;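 further: compound exposure lasted 48 hours before the viability readout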). The settings on record: SU-DIPG-IV viability, CellTiter-Glo ATP luminescence.
The nature of experiment [4]: SU-DIPG-VI glioma cell viability, MIPE4.0 library, CellTiter-Glo luminescence, qHTS (AID 1347066; cut-off not given, nearly all actives have AC50 up to about 30 µM;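 further: cells exposed to compound for 48 hours before readout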). The settings on record: CellTiter-Glo ATP luminescence.
Experiment [5] is described as follows: growth inhibition of DIPG glioma cells, dose response, cell-based, SU-DIPG-XIII, MIPE5.0, CellTiter-Glo, qHTS (AID 1347064; cut-off not given, nearly all actives have AC50 up to about 23 µM). The settings on record: SU-DIPG-XIII viability, CellTiter-Glo ATP luminescence.
Experiment [6] in a line: JHH-DIPG-1 glioma cell viability, MIPE5.0 library, CellTiter-Glo luminescence, qHTS (AID 1347067; cut-off not given, nearly all actives have AC50 up to about 26 µM;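 further: cells exposed to compound for 48 hours before readout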). The settings on record: JHH-DIPG-1 glioma viability, CellTiter-Glo ATP luminescence.
A short description of experiment [7]: SU-DIPG-XXV glioma cell viability, MIPE5.0 library, qHTS (AID 1347068; cut-off not given, nearly all actives have IC50 up to about 30 µM). A general note: Quantitative high-throughput screening tests each substance at several concentrations.
A short description of experiment [8]: viability loss in pontine glioma line – cell-based, SU-DIPG-XXV, MIPE5.0, CellTiter-Glo, qHTS, dose response (AID 1347065; cut-off not given, nearly all actives have AC50 up to about 26 µM;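 further: cells exposed to compound for 48 hours before ATP readout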). The note with it: CellTiter-Glo ATP luminescence.
Experiment [9] in a line: sensitizers of A549 cells to miR-34 induction, primary screen, imaging, A549 dox-inducible miR-34, nuclei and caspase counts (AID 1347080;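 active means compounds whose cell count with miR-34 switched on is under 0.7 times the count with it off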). The note with it: A549 miR-34 inducible, Hoechst nuclei count, 48 h.
The nature of experiment [10]: survival rescue of mitochondrial mutant cells in low glucose, primary screen, MELAS cybrids, Rieske KO mouse fibroblasts, CellTiter-Glo (AID 1508586;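 active means mean z-score across replicates of 1.96 or higher in either the MELAS or the Rieske mutant cell line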;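 further: z relative to plate mean and SD of compound and empty wells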).
Experiment [11] can be described thus: ovarian cancer cell viability with rucaparib, profiling panel, oncology-focused library, rucaparib conditional (AID 1508598). The note with it: patient-derived ovarian cancer cells, CellTiter-Glo viability, 144 h, stronger effect = lower value.

Results filed as inconclusive are left out. Calls of active or inactive are those of the source.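 How the source made its calls, unless noted: active means normalized viability below 100% at a tested concentration; inactive means the rest.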

With `OC[C@H]1O[C@@H](OCCc2ccc(O)cc2)[C@H](O)[C@@H](O)[C@@H]1O`, the compound was classed as inactive in experiment [1], in experiment [2], in experiment [3] and in [4].

In the case of `O=C(O)c1cc(O)c2c(c1)C(=O)c1cccc(O)c1C2=O`, the call in [1], in experiment [2], in [3], in experiment [5], in experiment [6] and in [7] was inactive.

Turning to `CNC(=O)c1ccc(Nc2cc(Nc3ccccc3S(=O)(=O)C(C)C)c3cc[nH]c3n2)nc1`, the AC50 (in general, the midpoint of the concentration-response curve, whichever way the signal moves) in experiment [1] is 16.6 µM (active); in experiment [2] it was 14.8 µM (active); in [3], 11.8 µM (active); in [4], 16.6 µM (active).

Consider `CC1COC2(CCN(c3nc(=O)c4cc(C(F)(F)F)cc([N+](=O)[O-])c4s3)CC2)O1` (stereo not drawn), for which the outcome in experiment [1], in [2], in experiment [3], in [8], in experiment [4] and in experiment [6] was inactive. For the same compound, in experiment [7], the compound was called inactive. Also, the fold change in experiment [9] (stronger effect = lower value, cell number ratio, induced over uninduced) was 0.872 (inactive); in [9] (measured here: relative caspase fold change +Dox/-Dox), 0.894. Besides, the cell count in experiment [9] (measured here: total cells with miR-34 induction, stronger effect = lower value) amounted to 6990; in [9] (measured here: total cells without miR-34 induction), 8010. Besides, the z-score in experiment [10] (MELAS cybrid survival, CellTiter-Glo 48 h, stronger effect = higher value) is -0.641 (inactive); in experiment [10] (Rieske KO mouse fibroblast survival, CellTiter-Glo 72 h) it was -0.174. Besides, the viability (commonly a read-out of living cells in per cent, often relative to untreated cells) was 115% (inactive) in experiment [11] (at 0.000305 µM, OCI-C5x cells, with rucaparib 10 µM, 100% = cells with rucaparib alone); 107% (inactive) in experiment [11] (at 0.000305 µM, OCI-C5x cells, without rucaparib); 99.5% (active) in [11] (at 0.000305 µM, OCI-P5x cells, with rucaparib 20 µM, 100% = cells with rucaparib alone); 95.5% (active) in experiment [11] (at 0.000305 µM, OCI-P5x cells, without rucaparib); 134% (inactive) in [11] (at 0.00122 µM, OCI-C5x cells, with rucaparib 10 µM, 100% = cells with rucaparib alone); 116% (inactive) in experiment [11] (at 0.00122 µM, OCI-C5x cells, without rucaparib). Also, the viability in experiment [11] (at 0.00122 µM, OCI-P5x cells, with rucaparib 20 µM, 100% = cells with rucaparib alone) was 105% (inactive); in experiment [11] (at 0.00122 µM, OCI-P5x cells, without rucaparib), 94.9% (active); in [11] (at 0.00488 µM, OCI-C5x cells, with rucaparib 10 µM, 100% = cells with rucaparib alone), 129% (inactive); in experiment [11] (at 0.00488 µM, OCI-C5x cells, without rucaparib), 119% (inactive); in experiment [11] (at 0.00488 µM, OCI-P5x cells, with rucaparib 20 µM, 100% = cells with rucaparib alone) it was 102% (inactive); in [11] (at 0.00488 µM, OCI-P5x cells, without rucaparib), 104% (inactive). Moreover, the viability in experiment [11] (at 0.0195 µM, OCI-C5x cells, with rucaparib 10 µM, 100% = cells with rucaparib alone) is 126% (inactive); in experiment [11] (at 0.0195 µM, OCI-C5x cells, without rucaparib), 112% (inactive); in experiment [11] (at 0.0195 µM, OCI-P5x cells, with rucaparib 20 µM, 100% = cells with rucaparib alone) it was 105% (inactive); in experiment [11] (at 0.0195 µM, OCI-P5x cells, without rucaparib), 106% (inactive); in [11] (at 0.0781 µM, OCI-C5x cells, with rucaparib 10 µM, 100% = cells with rucaparib alone) it was 118% (inactive); in experiment [11] (at 0.0781 µM, OCI-C5x cells, without rucaparib) it was 116% (inactive). The viability in experiment [11] (at 0.0781 µM, OCI-P5x cells, with rucaparib 20 µM, 100% = cells with rucaparib alone) was 107% (inactive); in experiment [11] (at 0.0781 µM, OCI-P5x cells, without rucaparib), 103% (inactive); in experiment [11] (at 0.313 µM, OCI-C5x cells, with rucaparib 10 µM, 100% = cells with rucaparib alone) it was 121% (inactive); in experiment [11] (at 0.313 µM, OCI-C5x cells, without rucaparib), 118% (inactive); in experiment [11] (at 0.313 µM, OCI-P5x cells, with rucaparib 20 µM, 100% = cells with rucaparib alone), 111% (inactive); in experiment [11] (at 0.313 µM, OCI-P5x cells, without rucaparib), 108% (inactive). In addition, the viability in experiment [11] (at 1.25 µM, OCI-C5x cells, with rucaparib 10 µM, 100% = cells with rucaparib alone) is 115% (inactive); in experiment [11] (at 1.25 µM, OCI-C5x cells, without rucaparib), 130% (inactive); in [11] (at 1.25 µM, OCI-P5x cells, with rucaparib 20 µM, 100% = cells with rucaparib alone), 102% (inactive); in experiment [11] (at 1.25 µM, OCI-P5x cells, without rucaparib), 108% (inactive); in [11] (at 5 µM, OCI-C5x cells, with rucaparib 10 µM, 100% = cells with rucaparib alone) it was 122% (inactive); in experiment [11] (at 5 µM, OCI-C5x cells, without rucaparib), 121% (inactive). Further, the viability in [11] (at 5 µM, OCI-P5x cells, with rucaparib 20 µM, 100% = cells with rucaparib alone) was 108% (inactive); in [11] (at 5 µM, OCI-P5x cells, without rucaparib), 105% (inactive).

`CC(C)(C)OC(=O)N[C@H]1CCCCC/C=C\[C@@H]2C[C@@]2(C(=O)NS(=O)(=O)C2CC2)NC(=O)[C@@H]2C[C@@H](OC(=O)N3Cc4cccc(F)c4C3)CN2C1=O`: the compound was classed as inactive in experiment [1], in experiment [2], in [3], in experiment [5], in [4] and in [7].

`CC(NCc1ccc2c(c1)nc(NC(=O)c1ccc(-c3cn[nH]c3)s1)n2CC(C)(C)O)C(C)(C)C` (stereo not drawn): the AC50 in experiment [1] was 3.32 µM (active); in experiment [2], 0.332 µM (active); in experiment [3] it was 0.833 µM (active); in experiment [4] it was 5.9 µM (active).

On to `CN(C)CCCNC(=O)c1ccc(-c2cc(O)c3ncccc3c2)cc1`, for which the compound was called inactive in experiment [1], in experiment [2], in experiment [3], in experiment [8] and in [6].

Regarding `CN[C@H]1[C@H](O[C@@H]2[C@H](O[C@@H]3[C@@H](O)[C@@H](O)[C@@H](N=C(N)N)[C@@H](O)[C@H]3N=C(N)N)O[C@H](C)[C@@]2(O)C=O)O[C@@H](CO)[C@@H](O)[C@H]1O`, the call in [1], in experiment [2], in experiment [3] and in experiment [4] was inactive.
